# Compound activity (PubChem BioAssay)
# D3 antag = blocks the human D3 dopamine receptor. P35462. D3R cells, DiscoveRx beta-arrestin luminescence, antagonist mode; stronger effect = lower value. max response, negative = inhibition, %. actives 2.5% (n = 360,000); in the data active = max response below about -50%; inconclusive = no clear call, values can overlap the other calls; also: % is scaled to controls: 0 for no effect and ±100 for the full control effect
# Target sequence (P35462 whole entry, looked up): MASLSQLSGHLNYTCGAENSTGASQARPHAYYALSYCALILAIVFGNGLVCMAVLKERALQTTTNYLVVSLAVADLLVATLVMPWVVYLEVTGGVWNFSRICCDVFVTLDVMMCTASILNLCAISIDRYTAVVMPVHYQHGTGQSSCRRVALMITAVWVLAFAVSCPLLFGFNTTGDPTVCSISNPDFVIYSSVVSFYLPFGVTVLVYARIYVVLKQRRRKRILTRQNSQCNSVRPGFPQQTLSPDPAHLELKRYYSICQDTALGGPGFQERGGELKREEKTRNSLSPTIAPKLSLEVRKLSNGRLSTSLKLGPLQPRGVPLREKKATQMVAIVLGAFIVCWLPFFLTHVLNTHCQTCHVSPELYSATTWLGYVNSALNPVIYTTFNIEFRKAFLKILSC
#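 Cells plated overnight at 1500 cells/well, then exposed to library compounds with dopamine controls for 90 minutes at 37 degrees C. DiscoveRx reagent added for 30–60 minutes at room temperature; luminescence read, quantitative HTS format.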
# DRD3 agonist = activates the human D3 dopamine receptor; D3R DiscoveRx beta-arrestin cells, luminescence, 90 min; max activation, %; P35462; actives 0.58% (n = 410,000); in the data active = max activation above about 30%; also: 0% is about no effect
#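 Agonist mode: compounds and dopamine controls were applied to plated cells for 90 min at 37 degrees C after an overnight attachment at 1500 cells/well. Luminescent read-out followed 30 - 60 minutes at room temperature with DiscoveRx detection reagent.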
# GLP1R ag = agonists of human GLP-1 receptor; Potency, µM (top dose mostly 45.6 µM), for the others: top-dose activation, actives largely listed as activators; P43220; HEK293 GLP-1R CRE-luciferase, luminescence, 4-6 h; cells express a hypersensitive GLP-1R form; actives 0.007% (n = 380,000); also: potency is read from the fitted curve at half-maximal effect; % of control where 0% means no effect
# GLP1R inv ag = GLP-1 receptor (human) inverse agonism | P43220 | HEK293 GLP-1R CRE-luciferase, luminescence, 24 h; GLP-1R form is constitutively active | Potency, µM (series often up to 38.3 µM), for inactives: at the highest dose activity change, negative = inhibition, usual class: inhibitors | actives 1.6% (n = 410,000) | AID 624417; also: potency is read from the fitted curve at half-maximal effect; % is scaled to controls: 0 for no effect and ±100 for the full control effect; nearly all actives have a fitted effect of over 55% in size
#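 HEK293 cells stably co-expressing constitutively active GLP-1R and a cAMP-responsive luciferase reporter were seeded in DMEM with 10% Nu serum, given compounds after 12 h, and incubated 24 h at 37 deg C. Luminescence was then read.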
# Starred values were filed as active, the others as inactive; ? = inconclusive; · = no result given; ! = repeats disagree; [ ] = dose if it differs, or a comment. Sampled rows, rich in hits. Any-hit rate of the full collection: about 4.3%. Unless noted, calls follow the shape of the dose curve; as a rule, active = well fitted curve in the direction sought with a large enough effect; inconclusive = small, poorly fitted or top-dose-only effect, or another doubt; inactive = no such curve, though single readings can be large; an effect the other way counts as inactive or inconclusive.
SMILES,D3 antag,DRD3 agonist,GLP1R ag,GLP1R inv ag
C=CCSc1cc(C)nc2c(-c3ccc(Cl)cc3)c(C)nn12,20,38*,10%,-4%
S=C(Nc1cccc(Cl)c1Cl)NC1CCN(Cc2ccccc2)CC1,-90*,-20,-2%,?
CC1CCCN(c2ccc(C(=O)NCc3ccc4c(c3)OCO4)cc2[N+](=O)[O-])C1 (centres undefined),-3,-9,17%,?
COc1ccc(C(CNC(=O)c2ccc(Cl)c(S(=O)(=O)N3CCCC3)c2)N2CCCC2)cc1 (centres undefined),-77*,-18,12%,?
O=C(NC1CCN(Cc2ccccc2)CC1)c1cccc(OC(F)F)c1,-55*,-9,6%,-28%
COc1cc(/C=N/NC(=O)c2cc(-c3cccc(Br)c3)nc3ccccc23)cc(OC)c1O,7,32*,21%,12%
Cc1ccc(NC(=O)Cn2c(SCc3ccc(F)cc3)nc3cccnc32)cc1F,·,7,·,4%
COc1cc(NC(=O)CN(c2ccc(C)cc2)S(=O)(=O)c2cccc3nonc23)cc(OC)c1,·,-16,1%,?
CCOC(=O)c1c(-c2ccccc2)csc1NC(=O)c1ccc(S(=O)(=O)N2CC(C)OC(C)C2)cc1 (centres undefined),15,14,-5%,3%
CCS(=O)(=O)c1ncc(Cl)c(C(=O)Nc2ccccc2)n1,·,-23,·,?
Cc1ccsc1C(=O)Nc1nnc(-c2ccco2)o1,-65*,-4,-7%,0%
Cc1nn(C)c2c1c(-c1ccccc1)cc(=O)n2Cc1ccccc1F,·,-6,·,?
CCc1ccccc1NC(=O)CN(c1ccccc1OC)S(=O)(=O)c1ccc(C)cc1,·,1,-1%,?
CC1(C)SC(=S)N(NC(=O)Nc2cccc3ccccc23)C1N(O)C(=O)Nc1ccccc1 (centres undefined),-14,-4,-12%,11µM*
Cc1csc(NC(=O)CSc2nnc(NC(=O)COc3ccc(Cl)cc3)s2)n1,-3,-4,-5%,13%
CCc1ccccc1N1CC(c2nc3ccccc3n2Cc2cccc(C)c2)CC1=O (centres undefined),·,-4,·,?
Fc1ccc(N2CCN(C3CCC(c4ccccc4)CC3)CC2)cc1 (centres undefined),-82*,-13,4%,-30%
Cc1cc(C)c(C)c(S(=O)(=O)N2CCC(C(=O)N3CCN(c4ccc(F)cc4)CC3)CC2)c1C,-1,-3,9%,5µM*
Cc1ccccc1-c1nc(CN2CCC(C(=O)NCc3ccc(F)cc3)CC2)c(C)o1,·,-6,·,?
COc1ccc(CCNC(=O)Cn2c(-c3ccc(F)cc3)cc(C(C)=O)c2C)cc1OC,·,-7,·,25%
O=C(N[C@@H](Cc1ccccc1)C(=O)CCl)OCc1ccccc1,-94*,-66,-14%,?
O=C(OCC1CCCO1)c1ccc2c(c1)N(Cc1ccccc1)C(=O)c1ccccc1S2(=O)=O (centres undefined),·,3,·,-10%
Cc1ccccc1C(OCCN(C(C)C)C(C)C)c1ccccc1 (centres undefined),-5,-10,6%,?
O=S(=O)(Nc1cc(F)ccc1F)c1ccc2[nH]c3c(c2c1)CCCCC3,·,-5,·,?
CCn1c(SCC(=O)Nc2ccccc2F)nnc1-c1ccoc1C,-55*,-25,13%,4%
SMILES,D3 antag,DRD3 agonist,GLP1R ag,GLP1R inv ag
CCOC(=O)c1c(C)oc2c(Cl)cc(NS(=O)(=O)c3ccc(Cl)c(C)c3)cc12,·,-6,·,-20%
O=C(COC(=O)c1cccc(S(=O)(=O)N2CCc3ccccc32)c1)Nc1ncc(C(F)(F)F)cc1Cl,-57*,-2,6%,1%
CCOC(=O)C1CCN(Cc2nc3ccc(Cl)cc3n2CCO)CC1,-66*,0,0%,-1%
Cc1ccc(Cn2cc(S(=O)(=O)c3ccccc3)c(=O)c3cc(F)c(N4CCOCC4)cc32)cc1,·,-4,·,9%
CCOC(=O)C1Nc2c(F)cc(C)cc2C2c3ccccc3CC12 (centres undefined),-54*,-16,-4%,10µM*
c1ccc(Cn2nnnc2C(c2cccs2)N2CCSCC2)cc1 (centres undefined),-23,-18,0%,-29%
Cc1cccc(C)c1C(OCCN(C)C)C1CCCCC1 (centres undefined),-89*,16,-4%,?
CCOC(=O)c1[nH]c(C)c(CCC(=O)Nc2c(C)cc(C)cc2C)c1C,·,-10,·,-9%
CCN(CC)CC(O)Cn1c(C)c(-c2ccccc2)c2cc([N+](=O)[O-])ccc21 (centres undefined),?,-7,2%,4.5µM*
Cc1cc(=O)n2nc(N3CCCC(C(=O)NCCCN4CCc5ccccc5C4)C3)sc2n1 (centres undefined),-86*,-17,-6%,0%
CC(=O)N1CCc2cc(S(=O)(=O)CCC(=O)Nc3cc(C)cc(C)c3)ccc21,-4,1,-3%,12%
COC(=O)c1ccc2c(c1)C(C)(C)C(/C=C/c1ccc(O)cc1)=[N+]2C,?,-51,-23%,?
Cc1cccc(C)c1N(CC(=O)Nc1cc(Cl)ccc1Oc1ccccc1)S(C)(=O)=O,-54*,0,-4%,4.5µM*
CCCCN1CC(COCc2ccccc2)Oc2cccc(Oc3ccc(F)cc3)c2S1(=O)=O (centres undefined),24,8,7%,3.5µM*
COc1ccc(-c2csc3ncnc(N4CCN(c5ccccc5OC)CC4)c23)cc1,72,20,13%,10µM*
CCCc1cc(C(=O)Nc2nccs2)cs1,-51*,-6,6%,-23%
COCCNCCOc1ccc(C)cc1[N+](=O)[O-],-27,-11,2%,-25%
C=CCOc1ccc(C2C(C(=O)c3cccs3)=C(O)C(=O)N2c2nnc(C)s2)cc1 (centres undefined),-63*,-13,2%,25%
O=C(NC(c1ccc(Cl)cc1)c1ccsc1)C1CCN(Cc2cccc(Cl)c2)CC1 (centres undefined),-50*,-18,-6%,?
CC(CNC(=O)C1CCN(Cc2cc3ccccc3n2Cc2ccccc2)CC1)c1ccccc1 (centres undefined),·,-14,·,10µM*
CN1CCN(c2nc(-c3ccccc3)cc(C(F)(F)F)n2)CC1,-70*,-4,-1%,?
O=C(Nc1ccc(CN2CCCCC2)cc1)c1c(F)c(F)c(F)c(F)c1F,5,-7,5%,?
COc1ccc(-c2csc3nc(C)nc(N4CCN(C(C)=O)CC4)c23)cc1OC,7,-3,15%,4%
